# Screening results as filed in PubChem BioAssay.
# Hits are enriched below; roughly 1.4% of the tested compounds scored in any of these assays.
# TSHR antag = antagonists of human thyroid stimulating hormone receptor; activity change, negative = inhibition, % at 11.5 µM; TSHR-expressing cells, TSH-stimulated cAMP HTRF, 2 h; stronger effect = lower value; P16473; AID 504810; 330,000 tested, 0.2% active;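 active = activity change below a set negative limit, meaning inhibition stronger than a set level, cut at about -70% in these data; inconclusive = activity change between two set negative limits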; note: % is set by controls: 0 for no effect and ±100 for the full control effect
# Target sequence (P16473 whole entry, looked up): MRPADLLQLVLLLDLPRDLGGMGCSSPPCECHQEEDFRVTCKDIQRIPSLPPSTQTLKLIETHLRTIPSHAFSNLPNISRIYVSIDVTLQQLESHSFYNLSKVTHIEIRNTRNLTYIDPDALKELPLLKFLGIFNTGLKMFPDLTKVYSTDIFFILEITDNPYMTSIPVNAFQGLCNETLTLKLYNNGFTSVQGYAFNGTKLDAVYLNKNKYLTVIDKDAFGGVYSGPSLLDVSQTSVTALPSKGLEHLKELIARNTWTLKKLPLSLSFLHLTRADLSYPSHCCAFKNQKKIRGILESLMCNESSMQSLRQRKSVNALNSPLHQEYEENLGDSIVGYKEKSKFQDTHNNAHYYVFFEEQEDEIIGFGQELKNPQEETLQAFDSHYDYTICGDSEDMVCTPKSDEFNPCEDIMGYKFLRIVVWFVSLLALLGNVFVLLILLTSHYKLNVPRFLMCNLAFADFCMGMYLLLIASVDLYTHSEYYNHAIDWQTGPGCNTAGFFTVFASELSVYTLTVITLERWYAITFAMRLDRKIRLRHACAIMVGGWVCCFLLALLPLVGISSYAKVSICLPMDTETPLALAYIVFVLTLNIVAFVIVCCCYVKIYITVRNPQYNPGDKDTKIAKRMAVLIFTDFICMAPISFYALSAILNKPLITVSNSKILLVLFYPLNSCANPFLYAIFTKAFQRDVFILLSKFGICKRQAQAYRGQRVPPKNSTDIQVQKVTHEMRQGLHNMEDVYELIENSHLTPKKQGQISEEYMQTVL
#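 Competitive HTRF cAMP read-out (cryptate anti-cAMP antibody, cAMP-d2; 30 min, room temperature) in freshly harvested TSHR cells. Compounds added before TSH at EC80 (4nM final), followed by 2 hours' incubation at 37 deg C.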
# TCR act = T cell receptor activation; primary human leukocytes, anti-CD3, IL-2 HTRF, 48 h; Potency, µM (highest dose often 9.22 µM), for the others: at the highest dose activation of IL-2 secretion, most hits filed as activators; 330,000 tested, under 10 active; note: % of control where 0% means no effect
#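 IL-2 produced over 48 hr by a-CD3 bead-stimulated primary human leukocytes exposed to compounds was detected with a homogeneous time-resolved FRET immunoassay, 665nm acceptor signal after 320nm excitation.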
# p53 reactivation = restores transcriptional activity of mutant p53; H1299 p53-A138V BP100-luciferase reporter, luminescence, 24 h; Potency, µM (series often up to 92.2 µM), inactives show top-dose activity change, positive = activation, usual class: activators; 320,000 tested, 0.063% active; AID 504706; note: potency is the fitted concentration of half-maximal effect; % of control where 0% means no effect; nearly all actives have a fitted effect of over 45% in size
#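 H1299 (p53-null), stable ts p53-A138V + BP100-Luc; 1000 cells/well, Opti-MEM/10% FBS; cpd 4 pt, 1:5; 24 h, 37 deg C, 5% CO2; detection reagent 10 min RT; luminescence.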
# BRCA1 expr act = increases BRCA1 expression | MCF7-BRCA1-FFLuc reporter, luminescence, 48 h; response scale: scaled: vehicle 0%, 10 µM genistein 100% | Potency, µM (series often up to 46.1 µM), without a hit: at the top dose activation, usual class: activators | 380,000 tested, 1.1% active | AID 624202; note: potency is the fitted concentration of half-maximal effect; nearly all actives have a fitted effect of over 80% in size
#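 MCF7 cells carrying a BRCA1-firefly luciferase reporter (2000 cells/well, phenol-red free MEM) were attached for 2 h at 37 °C, then given compounds for 48 h. Luminescence was read 15 min after luciferase reagent; activity normalized to genistein (10 microM) and DMSO.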
# GLS inh = inhibitors of human glutaminase (GLS); O94925; GLS enzymatic activity, qHTS titration; Potency, µM (titrated, usually from 45.5 µM), without a hit: at the top dose activity change, negative = inhibition, hits mostly inhibitors; 410,000 tested, 0.21% active; note: potency is the fitted concentration of half-maximal effect; % is set by controls: 0 for no effect and ±100 for the full control effect
#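 Read-out is an Amplex red fluorescence increase coupled through glutamate oxidase and HRP, measured before and after 30 min room-temperature incubation. hKGA is in 45 mM KH2PO4 (pH 8.2) with 0.02% Tween-20; glutamine added as 1mM solution.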
# N370S GC = inhibits or activates N370S mutant glucocerebrosidase. P04062. N370S GC spleen homogenate, 4MU-glucoside fluorescence. Potency, µM (highest dose often 59.4 µM), without a hit: top-dose activity change, negative = inhibition, most hits filed as inhibitors. AID 2101. 330,000 tested, 0.092% active;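 note: potency is the fitted concentration of half-maximal effect; 0% = full enzyme activity and -100% = no enzyme basal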
# Starred values were filed as active, the others as inactive; u = inconclusive; x = no result given; ! = a repeat was not active; [ ] = another dose, or the depositor's remark. Unless noted, calls come from the whole dose curve; as a rule, active = well fitted curve in the direction sought with a large enough effect; inconclusive = small, poorly fitted or top-dose-only effect, or another doubt; inactive = no such curve, though single readings can be large; an effect the other way counts as inactive or inconclusive.
SMILES,TSHR antag,TCR act,p53 reactivation,BRCA1 expr act,GLS inh,N370S GC
Fc1ccc(CSc2nnc3ccccn23)c(Cl)c1,2,14%,2%,10µM*,-2%,-5%
COCc1nc(-c2ccc(-c3ccccc3)nc2OC)no1,24,-3%[46.1 µM],19%,10µM*,5%,9%
O=[N+]([O-])c1ccc(O)c(/C=N/Nc2nc3ccccc3[nH]2)c1,-20,-2%[46.1 µM],25µM*,-79%,29%,-5%
N[C@@H](Cc1cc(I)c(Oc2ccc(O)c(I)c2)c(I)c1)C(=O)O,0,44%,3%,-32%,16µM*!,u
C=C(C)C(=O)Nc1cccc(C2=NOC3(C2)C[C@H](C(N)=O)N(C(=O)c2ccccc2)C3)c1 (stereo partly drawn),-5,0%,1%,0%,5%,3%
CC1(C)CC(=O)C=C(c2ccc(-c3ccccc3)cc2)C1=O,x,x,x,13µM*,3%,x
COC(=O)CSc1nc(N)c(C#N)c(-c2ccc(O)cc2)c1C#N,-8,4%,-10%,-60%,11µM*,-4%
O=C(Nc1ccccc1)N1CCCC2CCCCC21 (stereo not drawn),-7,-3%,u,11µM*,4%,12%
O=C(c1ccc(F)cc1)c1cnc(Nc2ccccc2)s1,-7,6%,16%,2µM*,3%,0%
COc1ccc(CC2=CC(=O)c3ccccc3C2=O)cc1,-83*,1%,-13%,-15%,6%,-1%
Nn1c(SCc2ccccc2F)nnc1-c1cccnc1,-4,8%,20%,8.9µM*,-1%,4%
c1ccc(Oc2cc(-c3ccccc3)ncn2)cc1,-3,-2%,4%,11µM*,-11%,3%
CCN(CC)S(=O)(=O)c1cc(C(=O)N=c2sccn2C)ccc1OC,-2,7%,-3%,-13%,4%,-2%
CCCOc1ccc(N2C(=O)CC(N(O)c3ccccc3)C2=O)cc1 (stereo not drawn),-14,x,9%,u,44%,-2%
CC(/C=N/N1CCN(c2ccccc2)CC1)=C\c1ccco1,-5,0%,8%,6.3µM*,32%,-9%
CCNc1nc(NCC)nc(-n2cc(C(=O)c3cc(Cl)ccc3O)cn2)n1,x,x,x,-8%,x,x
CC[C@H](C)[C@H](N)C(=O)N[C@@H](CC(N)=O)C(=O)N1CCC[C@H]1C(=O)N[C@H](C(=O)N[C@@H](Cc1ccc(O)cc1)C(=O)N[C@@H](CCCN=C(N)N)C(=O)N[C@@H](CC(C)C)C(=O)N[C@@H](CCCN=C(N)N)C(=O)N[C@@H](Cc1ccc(O)cc1)C(N)=O)[C@@H](C)CC,x,x,x,x,x,-4%
COc1ccc(NC(=O)CCCn2nc(C)c3sc4ccccc4c3c2=O)cc1,x,x,x,x,-2%,x
O=C(CSC1=NCCS1)Nc1nc2ccccc2s1,-5,-5%[46.1 µM],u,8.9µM*,0%,13%
O=C(O)c1ccc(/C=N/Nc2cccc(C(F)(F)F)c2)cc1,5,1%,0%,92%,14µM*,-6%
C[C@@H]1C(SC2Cn3cnc[n+]3C2)=C(C(=O)[O-])N2C(=O)[C@H]([C@@H](C)O)[C@@H]12 (stereo partly drawn),x,x,x,x,-11%,x
COC(=O)c1ccc(/C=N/Nc2nc3ccccc3[nH]2)cc1,-11,8%,6%,3.2µM*,-6%,-16%
Cc1ccc(CN2CCc3[nH]c(=S)[nH]c(=O)c3C2)cc1,-3,-10%,-3%,7%,-8%,-6%
O=C(NNC(=O)c1ccccc1Cl)c1ccncc1,11,u,2%,13%,18%,-7%
Cc1nn2c(-c3ccco3)ccnc2c1-c1ccc(Cl)cc1,x,x,x,0%,-5%,x
SMILES,TSHR antag,TCR act,p53 reactivation,BRCA1 expr act,GLS inh,N370S GC
O=c1[nH]cnc2sc(-c3ccccc3)cc12,-4,4%,22%,13µM*,8%,7%
Cc1cc(C)nc(Nc2ccc(O)cc2)n1,-6,-5%,3%,19%,30%,-6%
Cc1cccc(-c2ccc3ncnc(N(C)Cc4ccco4)c3c2)c1,-6,x,x,x,x,2%
COC(=O)N(C)c1nc2ccccc2s1,2,-10%,18%,99%,-2%,7%
COc1ccc(Nc2nc3ccc(OC)cc3s2)cc1,-19,-2%,19%,7.9µM*,-21%,-1%
N/C(=N\OC(=O)CCC1CCCC1)c1ccccc1,-5,-1%,7%,66%,4%,7%
Cc1ccsc1C(=O)OCC(=O)c1ccc[nH]1,12,-3%,u,5.6µM*,-9%,x
O=C(O)c1ccc(-n2ncc3c2/C(=C/c2cccc([N+](=O)[O-])c2)CC3)cc1,-14,9%,14%,6.3µM*,16%,13%
O=C(O)CC(C(=O)O)N1C(=O)/C(=C/C=C/c2ccco2)SC1=S (stereo not drawn),1,-1%,1%,0%,2.8µM*,-12%
CS(=O)(=O)c1ccc(N)c(SSc2cc(S(C)(=O)=O)ccc2N)c1,-6,-3%,u,-19%,10µM*,-10%
Cc1c(C)c2c(c(C)c1OC(=O)CCC(=O)OCCO)CC[C@](C)(CCC[C@H](C)CCC[C@H](C)CCCC(C)C)O2,x,x,x,x,-2%,x
COC(=O)c1cnc(SCc2ccc(Cl)cc2)n1C,15,-1%,15%,11µM*,-3%,2%
CCC(=O)C1CCCN(C(=O)CCc2nnc(-c3ccc4c(c3)OCO4)o2)C1 (stereo not drawn),5,-4%,u,79%,-13%,-6%
CC1=C(C(=O)Nc2ccccc2)C(c2cccnc2)n2nc(SCc3ccccc3Cl)nc2N1 (stereo not drawn),x,x,x,-6%,12%,x
Nc1ccc(-c2nc3ccc([N+](=O)[O-])cc3[nH]2)cc1,2,4%[46.1 µM],u,2µM*,7%,-5%
CN(C)C(=O)c1ccc(NC(=O)c2cncc(Br)c2)cc1,-8,-5%[46.1 µM],u,11µM*,-7%,4%
O=C(CSc1ccccn1)c1ccc2c(c1)OCO2,0,6%,10%,7.1µM*,-2%,7%
